# Data: the supplement of paper PMC10849652
# Of roughly 8,800 targets only a part is listed; those with a hit were picked by preference. About 0.5% of all pairs of compound and target were hits.
# Compound: CNc1nc(-c2ccc3c(N)n[nH]c3c2)cc(N2C[C@@H](C(=O)NC3CCCCC3)CC[C@H]2C)n1
# Assay: log2 fold change, soluble protein after heating vs DMSO (PISA); higher = thermal stabilisation; K562 lysate, 10 uM; active = over 0.2 and 3.5 SD of the protein, either way, in both replicates (recomputed)
# Method in brief: (§1)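 Dounce homogenisation of K562 pellets in PBS pH 7.4 with 1 mM MgCl2 produced a crude extract, used at 1 mg/mL protein. Exposure to 10 μM compound lasted 30 min, and aliquots were then heated for 3 min across 48°C-58°C, pooled and brought to 0.5% NP-40 at 4°C. The supernatant after 21,000xg for 90 min was quantified by TMTpro 16plex LC-MS/MS with channel sums equalised. Duplicate values are given as log-two fold change in thermal stability relative to solvent controls.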
# Sequence of UniProt Q14203 (Q14203 whole entry, looked up): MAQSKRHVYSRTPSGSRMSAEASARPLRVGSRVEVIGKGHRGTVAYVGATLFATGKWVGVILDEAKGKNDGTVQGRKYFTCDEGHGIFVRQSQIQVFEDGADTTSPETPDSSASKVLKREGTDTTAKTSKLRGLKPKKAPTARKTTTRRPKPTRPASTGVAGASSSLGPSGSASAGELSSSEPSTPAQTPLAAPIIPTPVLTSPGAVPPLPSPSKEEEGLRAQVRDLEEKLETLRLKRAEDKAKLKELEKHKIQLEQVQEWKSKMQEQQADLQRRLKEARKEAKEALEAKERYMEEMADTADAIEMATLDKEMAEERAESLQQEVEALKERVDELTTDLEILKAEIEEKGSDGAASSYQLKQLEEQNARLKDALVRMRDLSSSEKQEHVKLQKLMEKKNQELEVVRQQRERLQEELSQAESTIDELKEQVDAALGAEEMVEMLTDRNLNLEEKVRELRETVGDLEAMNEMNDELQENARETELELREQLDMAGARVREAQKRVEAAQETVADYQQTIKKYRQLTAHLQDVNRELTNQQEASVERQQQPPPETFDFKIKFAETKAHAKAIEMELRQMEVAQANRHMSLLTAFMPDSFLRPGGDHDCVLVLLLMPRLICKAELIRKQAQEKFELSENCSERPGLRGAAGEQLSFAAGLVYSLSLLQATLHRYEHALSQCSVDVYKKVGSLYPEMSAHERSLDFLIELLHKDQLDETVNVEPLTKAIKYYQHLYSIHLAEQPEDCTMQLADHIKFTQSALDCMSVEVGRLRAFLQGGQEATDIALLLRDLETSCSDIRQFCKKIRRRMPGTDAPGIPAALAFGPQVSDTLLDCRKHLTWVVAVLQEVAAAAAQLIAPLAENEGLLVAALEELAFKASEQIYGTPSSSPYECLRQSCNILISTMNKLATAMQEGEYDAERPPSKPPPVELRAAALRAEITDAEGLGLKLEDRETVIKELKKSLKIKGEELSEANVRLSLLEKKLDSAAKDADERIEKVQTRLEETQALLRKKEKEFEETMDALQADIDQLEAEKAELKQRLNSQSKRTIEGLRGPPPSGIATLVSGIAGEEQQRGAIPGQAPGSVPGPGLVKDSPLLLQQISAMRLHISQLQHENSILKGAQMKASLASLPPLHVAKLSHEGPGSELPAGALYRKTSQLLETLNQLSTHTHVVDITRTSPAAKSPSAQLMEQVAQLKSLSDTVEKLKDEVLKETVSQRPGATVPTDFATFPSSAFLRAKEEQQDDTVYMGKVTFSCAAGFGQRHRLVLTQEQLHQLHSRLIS
# Sequence of UniProt P51530 (P51530 whole entry, looked up): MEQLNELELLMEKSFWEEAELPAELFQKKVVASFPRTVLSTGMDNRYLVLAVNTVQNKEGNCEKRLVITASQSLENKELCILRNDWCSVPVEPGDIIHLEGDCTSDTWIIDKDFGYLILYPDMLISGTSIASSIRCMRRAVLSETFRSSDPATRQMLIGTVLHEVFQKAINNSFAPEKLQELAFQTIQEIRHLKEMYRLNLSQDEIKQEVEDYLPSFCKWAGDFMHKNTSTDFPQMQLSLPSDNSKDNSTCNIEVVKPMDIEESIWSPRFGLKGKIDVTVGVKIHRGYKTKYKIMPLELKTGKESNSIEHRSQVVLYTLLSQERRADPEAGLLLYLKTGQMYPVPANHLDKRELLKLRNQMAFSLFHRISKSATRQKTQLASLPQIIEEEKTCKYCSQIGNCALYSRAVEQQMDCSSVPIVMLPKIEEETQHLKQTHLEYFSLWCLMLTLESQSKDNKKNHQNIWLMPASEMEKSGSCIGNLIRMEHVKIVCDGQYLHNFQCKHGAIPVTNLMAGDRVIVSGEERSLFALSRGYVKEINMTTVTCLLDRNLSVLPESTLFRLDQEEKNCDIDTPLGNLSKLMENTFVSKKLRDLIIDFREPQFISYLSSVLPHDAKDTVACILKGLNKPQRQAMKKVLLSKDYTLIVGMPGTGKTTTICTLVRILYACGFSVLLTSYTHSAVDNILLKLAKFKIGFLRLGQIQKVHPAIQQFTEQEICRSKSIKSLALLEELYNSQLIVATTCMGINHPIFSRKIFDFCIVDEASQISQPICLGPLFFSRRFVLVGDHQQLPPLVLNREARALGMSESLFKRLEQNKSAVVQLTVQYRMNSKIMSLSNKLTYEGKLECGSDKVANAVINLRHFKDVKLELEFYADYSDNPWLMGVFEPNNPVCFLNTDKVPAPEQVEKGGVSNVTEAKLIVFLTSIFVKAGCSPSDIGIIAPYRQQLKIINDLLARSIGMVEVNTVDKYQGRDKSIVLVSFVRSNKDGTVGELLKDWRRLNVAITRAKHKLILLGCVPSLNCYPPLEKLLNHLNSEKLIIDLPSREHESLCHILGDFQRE
# Sequence of UniProt Q9UBU7 (Q9UBU7 whole entry, looked up): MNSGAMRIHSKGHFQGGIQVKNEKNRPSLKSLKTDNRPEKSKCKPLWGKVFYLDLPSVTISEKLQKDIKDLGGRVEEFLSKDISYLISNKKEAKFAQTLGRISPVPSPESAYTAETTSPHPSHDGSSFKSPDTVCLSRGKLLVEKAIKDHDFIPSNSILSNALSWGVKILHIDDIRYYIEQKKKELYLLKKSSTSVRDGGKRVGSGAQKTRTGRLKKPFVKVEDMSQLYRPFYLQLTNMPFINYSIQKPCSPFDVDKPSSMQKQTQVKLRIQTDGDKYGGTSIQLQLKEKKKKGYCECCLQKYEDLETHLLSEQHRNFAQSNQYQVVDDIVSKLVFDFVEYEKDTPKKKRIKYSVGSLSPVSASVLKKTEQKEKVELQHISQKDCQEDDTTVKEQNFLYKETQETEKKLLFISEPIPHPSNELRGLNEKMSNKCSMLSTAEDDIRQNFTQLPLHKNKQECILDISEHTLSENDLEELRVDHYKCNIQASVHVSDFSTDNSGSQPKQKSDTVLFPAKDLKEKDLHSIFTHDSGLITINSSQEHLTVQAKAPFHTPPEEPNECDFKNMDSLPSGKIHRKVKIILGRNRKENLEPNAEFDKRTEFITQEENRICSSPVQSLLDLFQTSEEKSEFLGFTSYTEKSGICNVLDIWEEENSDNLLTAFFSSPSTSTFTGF
# Sequence of UniProt P00374 (P00374 whole entry, looked up): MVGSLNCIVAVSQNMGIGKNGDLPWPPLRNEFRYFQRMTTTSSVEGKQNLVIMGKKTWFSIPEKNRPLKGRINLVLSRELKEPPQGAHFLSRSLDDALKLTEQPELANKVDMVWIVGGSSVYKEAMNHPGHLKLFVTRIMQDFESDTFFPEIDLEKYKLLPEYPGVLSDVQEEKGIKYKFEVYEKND
# Sequence of UniProt Q9H8M5 (Q9H8M5 whole entry, looked up): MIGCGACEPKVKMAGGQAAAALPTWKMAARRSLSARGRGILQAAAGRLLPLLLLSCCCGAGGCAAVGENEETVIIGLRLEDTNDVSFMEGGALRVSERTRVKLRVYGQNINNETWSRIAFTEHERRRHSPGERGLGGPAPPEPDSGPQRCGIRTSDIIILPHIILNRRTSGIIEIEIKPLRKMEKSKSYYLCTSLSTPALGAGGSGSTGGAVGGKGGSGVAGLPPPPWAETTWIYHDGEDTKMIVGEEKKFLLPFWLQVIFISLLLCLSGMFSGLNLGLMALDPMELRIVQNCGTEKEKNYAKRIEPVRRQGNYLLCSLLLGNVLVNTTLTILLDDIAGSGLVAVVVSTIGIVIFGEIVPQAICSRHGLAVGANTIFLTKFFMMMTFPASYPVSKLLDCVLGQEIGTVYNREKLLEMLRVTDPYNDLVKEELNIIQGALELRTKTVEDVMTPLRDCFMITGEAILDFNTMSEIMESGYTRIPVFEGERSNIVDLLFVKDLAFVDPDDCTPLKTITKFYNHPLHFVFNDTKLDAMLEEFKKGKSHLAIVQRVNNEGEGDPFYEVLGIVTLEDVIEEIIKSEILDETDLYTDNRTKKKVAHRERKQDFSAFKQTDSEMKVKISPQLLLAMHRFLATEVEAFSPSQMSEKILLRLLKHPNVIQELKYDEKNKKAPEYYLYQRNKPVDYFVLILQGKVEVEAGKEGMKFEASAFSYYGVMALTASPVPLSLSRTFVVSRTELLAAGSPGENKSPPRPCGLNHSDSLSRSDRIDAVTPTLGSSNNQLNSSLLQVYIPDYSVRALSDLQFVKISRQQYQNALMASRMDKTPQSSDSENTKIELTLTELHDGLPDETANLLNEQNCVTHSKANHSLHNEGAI
# Sequence of UniProt P50570 (P50570 whole entry, looked up): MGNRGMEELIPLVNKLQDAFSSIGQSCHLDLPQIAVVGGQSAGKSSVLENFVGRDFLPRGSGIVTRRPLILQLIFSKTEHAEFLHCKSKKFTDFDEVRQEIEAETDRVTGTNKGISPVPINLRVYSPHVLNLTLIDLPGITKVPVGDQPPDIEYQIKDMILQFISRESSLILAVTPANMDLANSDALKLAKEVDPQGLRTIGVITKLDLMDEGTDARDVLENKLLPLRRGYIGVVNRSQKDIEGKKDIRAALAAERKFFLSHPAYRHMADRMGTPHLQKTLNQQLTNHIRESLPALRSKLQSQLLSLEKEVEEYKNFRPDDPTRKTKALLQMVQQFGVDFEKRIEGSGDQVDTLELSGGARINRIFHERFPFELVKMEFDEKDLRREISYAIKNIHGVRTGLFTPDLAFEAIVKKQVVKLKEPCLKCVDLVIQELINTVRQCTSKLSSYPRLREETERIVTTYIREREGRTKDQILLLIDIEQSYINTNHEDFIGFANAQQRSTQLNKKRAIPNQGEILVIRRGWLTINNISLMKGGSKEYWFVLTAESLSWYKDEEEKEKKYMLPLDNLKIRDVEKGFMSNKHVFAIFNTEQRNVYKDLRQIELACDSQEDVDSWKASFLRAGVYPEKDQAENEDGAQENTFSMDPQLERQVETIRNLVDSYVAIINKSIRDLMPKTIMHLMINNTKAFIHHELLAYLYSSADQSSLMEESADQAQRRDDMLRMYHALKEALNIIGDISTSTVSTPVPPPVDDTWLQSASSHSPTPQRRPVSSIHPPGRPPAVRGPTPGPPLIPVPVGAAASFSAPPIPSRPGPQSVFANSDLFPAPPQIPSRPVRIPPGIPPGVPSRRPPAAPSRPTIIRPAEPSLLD
# Sequence of UniProt P24311 (P24311 whole entry, looked up): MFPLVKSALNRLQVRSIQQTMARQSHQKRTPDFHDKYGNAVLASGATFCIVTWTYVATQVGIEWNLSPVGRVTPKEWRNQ
row,Target,log2 fold change
1,CUX1 isoform 3 (UniProt P39880),0.005 (inactive)
2,"CLUH, A0A494C0R8",-0.049 (inactive)
3,CUX1 isoform 2 (UniProt Q13948),-0.028 (inactive)
4,DENND4A isoform 2 (UniProt Q7Z401),-0.001 (inactive)
5,DNM2 (UniProt P50570),0.029 (inactive)
6,DAZAP1 (UniProt Q96EP5),0.058 (inactive)
7,DNAAF5 (UniProt Q86Y56),-0.011 (inactive)
8,DDAH1 (UniProt O94760),-0.002 (inactive)
9,CNOT4 isoform 9 (UniProt O95628),-0.047 (inactive)
10,CLPB isoform 2 (UniProt Q9H078),-0.049 (inactive)
11,DNAH5 (UniProt Q8TE73),-0.051 (inactive)
12,DPH5 isoform 5 (UniProt Q9H2P9),0.02 (inactive)
13,DAPK1 isoform 3 (UniProt P53355),0.058 (inactive)
14,COX7B (UniProt P24311),-0.014 (inactive)
15,CIP2A (UniProt Q8TCG1),-0.074 (inactive)
16,DNA2 (UniProt P51530),-0.035 (inactive)
17,COG2 (UniProt Q14746),0.028 (inactive)

row,Target,log2 fold change
1,DCP1A (UniProt Q9NPI6),0 (inactive)
2,CSNK1E (UniProt P49674),0.093 (inactive)
3,DMAC2L (UniProt Q99766),0.018 (inactive)
4,DENND1B (UniProt Q6P3S1),0.023 (inactive)
5,COG6 (UniProt Q9Y2V7),0.059 (inactive)
6,CORO7 (UniProt P57737),-0.05 (inactive)
7,DHFR (UniProt P00374),-0.023 (inactive)
8,CHMP4A isoform 2 (UniProt Q9BY43),0.039 (inactive)
9,DDX39A (UniProt O00148),-0.025 (inactive)
10,DCTN1 isoform 4 (UniProt Q14203),0.105 (inactive)
11,CMBL (UniProt Q96DG6),0.013 (inactive)
12,DBF4 (UniProt Q9UBU7),-0.058 (inactive)
13,DHRS11 (UniProt Q6UWP2),0.031 (inactive)
14,DDX54 isoform 2 (UniProt Q8TDD1),-0.03 (inactive)
15,CNNM2 (UniProt Q9H8M5),-0.01 (inactive)
16,CSTF2 (UniProt P33240),0.024 (inactive)

# Compound: COC(=O)N[C@@H](C)CNc1nccc(-c2cn(C(C)C)nc2-c2cc(Cl)cc(NS(C)(=O)=O)c2F)n1 [encorafenib]
# Assay: as above
# Method in brief: as §1
row,Target,log2 fold change
1,CUX1 isoform 3 (UniProt P39880),0 (inactive)
2,"CLUH, A0A494C0R8",-0.089 (inactive)
3,CUX1 isoform 2 (UniProt Q13948),0.067 (inactive)
4,DENND4A isoform 2 (UniProt Q7Z401),0.013 (inactive)
5,DNM2 (UniProt P50570),-0.004 (inactive)
6,DAZAP1 (UniProt Q96EP5),-0.018 (inactive)
7,DIAPH1 (UniProt H9KV28),0.054 (inactive)
8,DNAAF5 (UniProt Q86Y56),0.073 (inactive)
9,DDAH1 (UniProt O94760),0 (inactive)
10,CNOT4 isoform 9 (UniProt O95628),0.037 (inactive)
11,CLPB isoform 2 (UniProt Q9H078),0.025 (inactive)
12,DPH5 isoform 5 (UniProt Q9H2P9),-0.044 (inactive)
13,COX7B (UniProt P24311),-0.022 (inactive)
14,CIP2A (UniProt Q8TCG1),0.008 (inactive)
15,DNA2 (UniProt P51530),0.123 (inactive)
16,COG2 (UniProt Q14746),-0.009 (inactive)

row,Target,log2 fold change
1,DCP1A (UniProt Q9NPI6),0.006 (inactive)
2,CSNK1E (UniProt P49674),-0.032 (inactive)
3,DMAC2L (UniProt Q99766),0.016 (inactive)
4,COG6 (UniProt Q9Y2V7),-0.026 (inactive)
5,CORO7 (UniProt P57737),-0.081 (inactive)
6,DHFR (UniProt P00374),0.01 (inactive)
7,CHMP4A isoform 2 (UniProt Q9BY43),0.026 (inactive)
8,DDX39A (UniProt O00148),0.001 (inactive)
9,DCTN1 isoform 4 (UniProt Q14203),0.078 (inactive)
10,CMBL (UniProt Q96DG6),-0.051 (inactive)
11,DBF4 (UniProt Q9UBU7),0.04 (inactive)
12,DHRS11 (UniProt Q6UWP2),0.024 (inactive)
13,DDX54 isoform 2 (UniProt Q8TDD1),0.084 (inactive)
14,CNTN4 (UniProt Q8IWV2),-0.193 (inactive)
15,CNNM2 (UniProt Q9H8M5),-0.048 (inactive)
16,CSTF2 (UniProt P33240),-0.009 (inactive)

# Compound: COC(=O)[C@H](CCSC)NC(=O)C1=C(C=C(C=C1)NC[C@H](CS)N)C2=CC=CC=C2
# Assay: as above
# Method in brief: as §1
row,Target,log2 fold change
1,CUX1 isoform 3 (UniProt P39880),0 (inactive)
2,"CLUH, A0A494C0R8",0.054 (inactive)
3,CUX1 isoform 2 (UniProt Q13948),-0.022 (inactive)
4,DENND4A isoform 2 (UniProt Q7Z401),0.032 (inactive)
5,DNM2 (UniProt P50570),0.061 (inactive)
6,DAZAP1 (UniProt Q96EP5),-0.045 (inactive)
7,DIAPH1 (UniProt H9KV28),0.213 (inactive)
8,DNAAF5 (UniProt Q86Y56),0.101 (inactive)
9,DDAH1 (UniProt O94760),0.009 (inactive)
10,CNOT4 isoform 9 (UniProt O95628),0.003 (inactive)
11,CLPB isoform 2 (UniProt Q9H078),-0.053 (inactive)
12,DPH5 isoform 5 (UniProt Q9H2P9),-0.024 (inactive)
13,COX7B (UniProt P24311),0.315 (active)
14,CIP2A (UniProt Q8TCG1),0.053 (inactive)
15,DNA2 (UniProt P51530),-0.098 (inactive)
16,COG2 (UniProt Q14746),0.052 (inactive)

row,Target,log2 fold change
1,DCP1A (UniProt Q9NPI6),-0.046 (inactive)
2,CSNK1E (UniProt P49674),0.028 (inactive)
3,DMAC2L (UniProt Q99766),-1.03 (active)
4,COG6 (UniProt Q9Y2V7),0.034 (inactive)
5,CORO7 (UniProt P57737),0.061 (inactive)
6,DHFR (UniProt P00374),0.141 (inactive)
7,CHMP4A isoform 2 (UniProt Q9BY43),-0.001 (inactive)
8,DDX39A (UniProt O00148),0.163 (inactive)
9,DCTN1 isoform 4 (UniProt Q14203),-0.064 (inactive)
10,CMBL (UniProt Q96DG6),-0.009 (inactive)
11,DBF4 (UniProt Q9UBU7),-0.072 (inactive)
12,DHRS11 (UniProt Q6UWP2),0.109 (inactive)
13,DDX54 isoform 2 (UniProt Q8TDD1),0.025 (inactive)
14,CNTN4 (UniProt Q8IWV2),0.124 (inactive)
15,CNNM2 (UniProt Q9H8M5),0.033 (inactive)
16,CSTF2 (UniProt P33240),-0.099 (inactive)
